Experimental data from PubChem BioAssay.
Values without a mark were called inactive.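 How the source made its calls, unless noted: active means viability at or under a set limit in both replicates, limit being median viability minus 3 SD (cut at about 48% in these data, passing the limit was not always enough); inconclusive means at or under the limit in just one replicate; inactive means at or above the limit in both replicates.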

test: growth inhibitors of H69AR lung tumor, primary screen, human, duplicate replicates (AID 580); settings: H69AR lung tumor cells viability, ATP luminescence, 72 h; at 10 µM; active compounds read low;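 further: 100% = mean luminescence of untreated wells and 0% = no signal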

| SMILES | viability [%] |
| --- | --- |
| Cc1nnc2n(-c3ccc(Cl)cc3)c(=O)c3c4c(sc3n12)CN(C)CC4 | 91.6 |
| O=c1oc2c3c4c(cc2s1)CCCN4CCC3 | 95.6 |
| Cc1cc(C)n2nc(SCc3nc4ccccc4[nH]3)nc2n1 | 95.7 |
| Cc1cc(C)cc(N(CC(=O)Nc2cccc(C)n2)S(=O)(=O)c2c(C)noc2C)c1 | 85.6 |
| COc1cccc(C2C3=C(N=C4SCC(=O)N42)c2ccccc2CC3)c1OC (stereo not given) | 98.2 |
| O=C(Cn1nc(Cc2ccncc2)c2ccccc2c1=O)N1CCN(C(=O)c2ccco2)CC1 | 86 |
| O=C(Nc1c(C(=O)NCc2ccco2)cnn1-c1ccccc1)c1ccc(F)cc1 | 96.9 |
| Cc1nc2ccc(S(=O)(=O)NC(C(=O)Nc3nccs3)C(C)C)cc2s1 (stereo not given) | 95.7 |
| Cn1nnnc1SCC(=O)N1CCN(c2ccccc2)CC1 | 87.7 |
| COc1cc2c(cc1OC)-c1nnc(C)n1C1(CCCC1)C2 | 99 |
| CS(=O)(=O)N(Cc1ccco1)CC(O)Cn1c2ccccc2c2ccccc21 (stereo not given) | 80.5 |
| COc1cccc(C2=NOC(C(=O)N3CCc4ccccc4C3)C2)c1 (stereo not given) | 92 |
| O=C(CC1Oc2ccccc2NC1=O)NCCCN1CCOCC1 (stereo not given) | 93.5 |
| CCOC(=O)N1CCN(C(=O)c2ccc(CS(=O)(=O)c3c(Cl)cccc3Cl)o2)CC1 | 96.5 |
| CCn1cc(SCC(=O)Nc2cc(C)on2)c2ccccc21 | 84 |
| COc1ccccc1N1CCN(C(=O)N2CCOCC2)CC1 | 73.8 |
| O=C(CSc1nnc2ccccn12)c1ccccc1 | 94.5 |
| CCOc1ccc(N(CC(=O)OC)S(=O)(=O)c2ccc(OC)c(OC)c2)cc1 | 106 |
| CCCCSc1nc(CCC)cc(=O)[nH]1 | 88.2 |
| O=C(CN1CCN(Cc2ccccc2F)C1=O)NCc1cccnc1 | 107 |

| SMILES | viability [%] |
| --- | --- |
| COc1ccc(OC)c(C(=O)c2ccc(C(=O)O)cc2)c1 | 103 |
| Cc1ccc(C)n1-n1c(C)nc2sc(-c3ccccc3)cc2c1=O | 81.9 |
| CCn1c(C(=O)N2CCC(C(=O)N3CCN(c4ccccn4)CC3)CC2)cc2sccc21 | 87.1 |
| C=CCSc1nc(N)c2c(C)c(C)sc2n1 | 88 |
| COc1ccc(OCCSc2nc3ccccc3n2CC(=O)O)cc1 | 97.8 |
| Cc1nnc(SCC(=O)NCc2ccccc2)s1 | 101 |
| Clc1ccc(SCCCCn2ccnc2)cc1 | 99.2 |
| CC1(C)Oc2ccc3ccc(=O)oc3c2C(N2CCCCC2)C1O (stereo not given) | 92.6 |
| CSCCC(N=CC1=C(O)CC(C)(C)CC1=O)C(=O)O (stereo not given) | 87.2 |
| COc1ccc(C)cc1NC(=O)C1CCN(S(=O)(=O)c2cccc3cccnc23)CC1 | 90.9 |
| CCOc1ccc(-c2nnc(SCC(=O)N3CCN(c4ccccc4)CC3)o2)cc1 | 86.5 |
| CCCOc1ccc2ccccc2c1/C=N/n1cnnc1 | 72.3 |
| O=C(Cn1cc2c(n1)CCCCC2)N1CCc2ccccc21 | 87.8 |
| CCn1cc(C(=O)N2CCOCC2)c(=O)c2cc(S(=O)(=O)N(C)C3CCCCC3)ccc21 | 106 |
| COCCn1c(SCC(=O)Nc2ccc3c(c2)OCCO3)nc2c(c1=O)SC(C)C2 (stereo not given) | 84.4 |
| CC(C)CCN(C)C1CCN(S(=O)(=O)c2ccc(F)cc2)CC1 | 81 |
| COc1ccccc1-n1c(=O)[nH]c2c(C(N)=O)nc(-c3cccnc3)nc21 | 69.9 |
| Cn1c(/C=N/n2cnnc2)nc2ccccc21 | 83.4 |
| CN1CCN(CCCNC(=O)Cn2ncc3c4ccccc4n(C)c3c2=O)CC1 | 86 |
| CCOc1ccc(N(CC(=O)NCc2ccco2)S(=O)(=O)c2ccc(OC)c(OC)c2)cc1 | 83.7 |

test: reversal of MRP1-mediated doxorubicin resistance, pilot screen, H69AR cells, doxorubicin co-treatment (AID 601;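 active means viability loss from added drug above about 55%, and viability with drug at most 40%, in both replicates, limit read from the data, passing the limit was not always enough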); settings: H69AR cells + 2 uM doxorubicin, CellTiter-Glo, 72 h; at 10 µM; active compounds read high

| SMILES | differential viability (reversal) [%] |
| --- | --- |
| Cc1nnc2n(-c3ccc(Cl)cc3)c(=O)c3c4c(sc3n12)CN(C)CC4 | -11.4 |
| O=c1oc2c3c4c(cc2s1)CCCN4CCC3 | 4.35 |
| Cc1cc(C)n2nc(SCc3nc4ccccc4[nH]3)nc2n1 | 8.56 |
| Cc1cc(C)cc(N(CC(=O)Nc2cccc(C)n2)S(=O)(=O)c2c(C)noc2C)c1 | 11.8 |
| COc1cccc(C2C3=C(N=C4SCC(=O)N42)c2ccccc2CC3)c1OC (stereo not given) | 19.8 |
| O=C(Cn1nc(Cc2ccncc2)c2ccccc2c1=O)N1CCN(C(=O)c2ccco2)CC1 | -8.19 |
| O=C(Nc1c(C(=O)NCc2ccco2)cnn1-c1ccccc1)c1ccc(F)cc1 | 4.25 |
| Cc1nc2ccc(S(=O)(=O)NC(C(=O)Nc3nccs3)C(C)C)cc2s1 (stereo not given) | 5.42 |
| Cn1nnnc1SCC(=O)N1CCN(c2ccccc2)CC1 | 8.86 |
| COc1cc2c(cc1OC)-c1nnc(C)n1C1(CCCC1)C2 | 0.73 |
| CS(=O)(=O)N(Cc1ccco1)CC(O)Cn1c2ccccc2c2ccccc21 (stereo not given) | -2.92 |
| COc1cccc(C2=NOC(C(=O)N3CCc4ccccc4C3)C2)c1 (stereo not given) | 14.1 |
| O=C(CC1Oc2ccccc2NC1=O)NCCCN1CCOCC1 (stereo not given) | -3.48 |
| CCOC(=O)N1CCN(C(=O)c2ccc(CS(=O)(=O)c3c(Cl)cccc3Cl)o2)CC1 | -4.92 |
| CCn1cc(SCC(=O)Nc2cc(C)on2)c2ccccc21 | 3.56 |
| COc1ccccc1N1CCN(C(=O)N2CCOCC2)CC1 | -9.12 |
| O=C(CSc1nnc2ccccn12)c1ccccc1 | 14.1 |
| CCOc1ccc(N(CC(=O)OC)S(=O)(=O)c2ccc(OC)c(OC)c2)cc1 | 6.15 |
| CCCCSc1nc(CCC)cc(=O)[nH]1 | -0.345 |
| O=C(CN1CCN(Cc2ccccc2F)C1=O)NCc1cccnc1 | 17 |

| SMILES | differential viability (reversal) [%] |
| --- | --- |
| COc1ccc(OC)c(C(=O)c2ccc(C(=O)O)cc2)c1 | 6.11 |
| Cc1ccc(C)n1-n1c(C)nc2sc(-c3ccccc3)cc2c1=O | -8.97 |
| CCn1c(C(=O)N2CCC(C(=O)N3CCN(c4ccccn4)CC3)CC2)cc2sccc21 | 32.9 |
| C=CCSc1nc(N)c2c(C)c(C)sc2n1 | 4.54 |
| COc1ccc(OCCSc2nc3ccccc3n2CC(=O)O)cc1 | 2.5 |
| Cc1nnc(SCC(=O)NCc2ccccc2)s1 | 1.61 |
| Clc1ccc(SCCCCn2ccnc2)cc1 | 10.9 |
| CC1(C)Oc2ccc3ccc(=O)oc3c2C(N2CCCCC2)C1O (stereo not given) | 7.25 |
| CSCCC(N=CC1=C(O)CC(C)(C)CC1=O)C(=O)O (stereo not given) | -2.07 |
| COc1ccc(C)cc1NC(=O)C1CCN(S(=O)(=O)c2cccc3cccnc23)CC1 | 4.79 |
| CCOc1ccc(-c2nnc(SCC(=O)N3CCN(c4ccccc4)CC3)o2)cc1 | -2.04 |
| CCCOc1ccc2ccccc2c1/C=N/n1cnnc1 | 3.08 |
| O=C(Cn1cc2c(n1)CCCCC2)N1CCc2ccccc21 | -3.99 |
| CCn1cc(C(=O)N2CCOCC2)c(=O)c2cc(S(=O)(=O)N(C)C3CCCCC3)ccc21 | 19.7 |
| COCCn1c(SCC(=O)Nc2ccc3c(c2)OCCO3)nc2c(c1=O)SC(C)C2 (stereo not given) | -21.9 |
| CC(C)CCN(C)C1CCN(S(=O)(=O)c2ccc(F)cc2)CC1 | -10.5 |
| COc1ccccc1-n1c(=O)[nH]c2c(C(N)=O)nc(-c3cccnc3)nc21 | -5.7 |
| Cn1c(/C=N/n2cnnc2)nc2ccccc21 | -14.4 |
| CN1CCN(CCCNC(=O)Cn2ncc3c4ccccc4n(C)c3c2=O)CC1 | -8.1 |
| CCOc1ccc(N(CC(=O)NCc2ccco2)S(=O)(=O)c2ccc(OC)c(OC)c2)cc1 | 0.495 |
